Results published in PubChem BioAssay AID1117319 (Southern Research Institute, 2015).
Screen size: about 260,000 compounds; about 1,500 (0.58%) were called active. Not shown: some 5% with an inconclusive outcome.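 The calls were made as follows: active = inhibition above a set limit at one or more doses, reproduced on every date tested; inconclusive = results disagree between test dates, or hit never tested in dose response; inactive = the rest.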 Only a sample is shown. Results with a measured potency or affinity are listed apart.

What follows are compounds tested against Virion infectivity factor (Human immunodeficiency virus type 1 group M subtype B (isolate BH10)) + Virion infectivity factor (Human immunodeficiency virus type 1 group M subtype B (isolate BRU/LAI)) + Virion infectivity factor (Human immunodeficiency virus type 1 group M subtype B (isolate PCV12)) + Virion infectivity factor (Human immunodeficiency virus type 1 group M subtype B (isolate HXB2)) + DNA dC->dU-editing enzyme APOBEC-3G (Homo sapiens) (UniProt P69720+P69721+P69722+P69723+Q9HC16) (assay: inhibitors of Vif binding to APOBEC3G peptide, primary screen, biochemical, TR-FRET, GST-Vif 1-94, biotin-A3G peptide, dose response retest (AID 1117319;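 also: Vif residues 1-94 fused to GST binding biotinylated APOBEC3G peptide 110-148; 0% = full assay without inhibitor and 100% = GST in place of GST-Vif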)). Settings: active compounds read high.

inhibition, inactive:
O=C(NCc1nnc(SCC(=O)N2CCc3ccccc32)o1)c1ccco1 1.79%, Cc1cccc(NCC(=O)N/N=C\c2c[nH]c3ccccc23)c1 21.4%, Cc1nc(N)sc1C(=O)N/N=C/c1cccnc1 3.64%, Cc1cccc(Nc2ncc3c(n2)CC(c2ccco2)CC3=O)c1 (stereo not drawn) 3.03%, Cc1ccc(Nc2ncc3c(n2)CC(c2ccco2)CC3=O)c(C)c1 (stereo not drawn) 18.1%, CCC(=O)Nc1ncc2c(n1)CC(c1ccco1)CC2=O (stereo not drawn) 31.8%, O=C(CSc1nnnn1-c1ccccc1)Nc1ncc2c(n1)CC(c1ccccc1)CC2=O (stereo not drawn) 2.52%, CC(C(=O)NC1=NCCS1)(C(F)(F)F)C(F)(F)F -4.2%, COc1ccc(CCNC(=O)CCCc2ccccc2)cc1OC 1%, Cc1ccc(C)c(OCC(=O)Nn2c(C)nc3ccccc3c2=O)c1 -5.76%, C=CCn1c(C)c(C(C)=O)c(N2CCCC2)nc1=S 1.72%, C=CCn1c(C)c(C(C)=O)c(N2CCOCC2)nc1=S 5.16%, O=C(NCC1CCCO1)c1ccc2nc(N3CCCCC3)sc2c1 (stereo not drawn) 1.36%, CC(Oc1ccc(Br)cc1)C(=O)Nc1ccncc1 (stereo not drawn) -0.96%, COc1ccc(CNC(=O)c2cc(=O)c3ccccc3o2)cc1 4.03%, O=C(NNc1nc2c(F)cccc2s1)c1cc(=O)c2ccccc2o1 21.6%, O=S(=O)(c1cccc(F)c1)N1CCN(C(=S)NCc2ccccc2)CC1 -4.04%, O=C(OCc1csc(-c2ccccc2)n1)c1ccc(O)cc1 -8.63%, O=C1c2ccccc2C(=O)N1CCCCON1C(=O)c2ccccc2C1=O -9.96%, O=C1c2ccccc2C(=O)N1CCCON1C(=O)c2ccccc2C1=O -6.06%, CCC(C)NC(=O)C(Cc1ccccc1)NS(=O)(=O)c1ccc2c(c1)CCC(=O)N2 (stereo not drawn) -0.93%, CCC(=O)NCc1c(Cl)cccc1-n1cccc1 -0.31%, CC(C)=CC(=O)NCc1c(Cl)cccc1-n1cccc1 -7.14%, CC(C)(C)c1cc(CCC(=O)N2CCNCC2)c(C(C)(C)C)cc1O -5.87%, Cc1ccc(S(=O)(=O)N2CCN(C(=O)c3cccc(-n4cccc4)c3)CC2)cc1 13.6%, O=C(c1cccc(-n2cccc2)c1)N1CCN(S(=O)(=O)c2ccccc2Br)CC1 -0.78%, CCc1cccc2c(SCC(=O)NCC3CCCO3)nc(-c3ccc(F)cc3)nc12 (stereo not drawn) -2.63%, O=C(NCCn1cc(SCc2ccccc2F)c2ccccc21)c1c(F)cccc1F 23.7%, CCN(CC)c1ccc(/C=N/N2C(=O)c3ccccc3C2=O)cc1 0.19%, CSc1ccc(/C=N/n2c(C)cc(C)cc2=O)cc1 -2.42%, CC(C(=O)OCC(=O)N(C)C1(C#N)CCCCC1)N1C(=O)c2ccccc2C1=O (stereo not drawn) -0.19%, O=C1c2ccccc2CC1Sc1nnc(-c2ccncc2)o1 (stereo not drawn) 8.68%, Fc1ccc(CSc2nnc(-c3ccccn3)o2)cc1 -5.79%, COc1ccc(N=C2SC(C(=O)Nc3ccc(C(=O)O)cc3)CC(=O)N2Cc2cccs2)cc1 (stereo not drawn) -11.4%, Cc1ccc(C)c(NC(=O)C2CCN(S(=O)(=O)c3ccc4c(c3)NC(=O)CO4)CC2)c1 -1.93%, Cc1ccc(C(=O)CSc2nnc(-c3ccco3)n2C)cc1 11.4%, COc1ccc(C(=O)CSc2nnc(-c3ccco3)n2C)cc1 7.51%, O=C(OC(C(=O)NCc1ccco1)c1ccc(Cl)cc1)c1cccs1 (stereo not drawn) 4.09%, CC(C)(C)NC(=O)C(c1ccc(O)cc1)N(C(=O)CCC(=O)Nc1ccccn1)c1ccc(F)cc1 (stereo not drawn) 16.4%, Cc1nc2ccc(NC(=O)N3CCCCC3)cc2nc1C 1.22%, O=C(Nc1ccc2nsnc2c1)N1CCCCCC1 21.1%, CCOC(=O)C1CCN(C(=O)Nc2ccc3nc(C)c(C)nc3c2)CC1 8.59%, CCOC(=O)C1CCN(C(=O)Nc2ccc3nccnc3c2)CC1 -4.96%, CCn1nnnc1NC(=O)c1cc(Cl)c(OC)c(Cl)c1 0.23%, Cc1noc(C(=O)NCC2CCCO2)c1Cl (stereo not drawn) 2.96%, COc1ccc(-n2nnc3c(SCC(=O)OCc4ccccc4)ncnc32)cc1 0.84%, C=CCNC(=O)O/N=C/c1csc([N+](=O)[O-])c1 -6.03%, CC(C)(C)c1ccc(C(=O)N/N=C/c2ccc(OCCCF)cc2)cc1 -1.58%, CCOc1ccc(NC2=CC(=O)C(=O)c3ccccc32)cc1 3.36%, CCOc1ccccc1NCN1C(=O)c2ccccc2C1=O -5.06%, O=C(NC(=S)Nc1ccccc1O)c1cccnc1 -2.04%, COc1ccc(NC(=O)c2oc3ccccc3c2C)c(OC)c1 3.61%, COc1ccccc1NC(=O)c1oc2ccccc2c1C -8.43%, Cc1nn(-c2cccc(Cl)c2)nc1C(=O)Nc1cccc(C(=O)NC2CC2)c1 -8.35%, O=[N+]([O-])c1cccc(N=Nc2ccc(O)cc2O)c1 5.74%, Oc1ccc(N=Nc2ccc3c(c2)OCCO3)c(O)c1 6.46%, O=[N+]([O-])c1ccc(N=Nc2ccc(O)cc2O)cc1 27.8%, Oc1ccc(N=Nc2ccc(Br)cc2)c(O)c1 -5.68%, Clc1cccc(CSc2nnc(-c3c[nH]c4ccccc34)o2)c1 -5.82%, Cc1ccc(-c2nc(C#N)c(N3CCCCC3)o2)cc1 -10.2%, CC(=O)N1CCc2ccc(NC(=O)c3c(-c4c(Cl)cccc4Cl)noc3C)cc21 -4.69%, O=[N+]([O-])c1ccc2nc(C3CCCCC3)[nH]c2c1 -11.7%, COc1cccc(C(=O)Nc2ccc3nc(N4CCOCC4)cc(C)c3c2)c1 -4.42%
